Laboratory results taken from the supplement of paper PMC10646978.
± gives the standard deviation.

test system: RAW-Dual (murine macrophage reporter line); assay: NF-kB reporter (SEAP) activity fold change vs agonist alone; higher = enhanced NF-kB activity; conditions: modulator concentration 10 µM; agonist: MPLA […]
How it was run: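 RAW-Dual murine macrophage reporter cells were seeded at 50 000 per well in 384-well plates and pre-incubated 1 hour at 37 °C with compound pin-transferred to 10 μM final. After 1 hour, a PRR agonist was added and cells incubated overnight. Supernatant NF-κB (SEAP, QUANTI-Blue, 620 nm absorbance) and IRF (Lucia luciferase, QUANTI-Luc, luminescence) signals were divided by the mean agonist-only control on the same plate to give fold change. Two replicate plates were averaged, with errors by propagation.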

| SMILES | NF-kB reporter |
| --- | --- |
| CC(=O)Nc1ccc(C(=O)NCC#CCN(C)C)cc1 | 1.07 ± 0.058 |
| CC(=O)Oc1ccc(C=Cc2cc(OC(C)=O)cc(OC(C)=O)c2)cc1 | 1.12 ± 0.092 |
| O=C(O)COc1cc(Cl)c(Cl)cc1Cl | 0.995 ± 0.093 |
| Cc1ccc(C)c2sc(N3CCN(C)CC3)nc12.Cl | 1.07 ± 0.071 |
| COc1ccccc1CC(=O)N1CCN(Cc2cnnn2-c2ccccc2F)CC1 | 1.15 ± 0.065 |
| Cc1cccc2sc(NC(=O)c3cccn(Cc4ccc(Br)cc4)c3=O)nc12 | 1.02 ± 0.15 |
| CCN(CC)CCOC(=O)C(O)(c1ccccc1)c1ccccc1.Cl | 0.923 ± 0.066 |
| O=C(NCCN1CCN(c2ccccc2)CC1)c1ccc(F)cc1 | 1.03 ± 0.026 |
| c1cc2c(cc1C1OCC3C(c4ccc5c(c4)OCO5)OCC13)OCO2 (stereo not drawn) | 1.1 ± 0.082 |
| CN1C2CCC1CC(OC(=O)C(CO)c1ccccc1)C2 (stereo not drawn) | 1.14 ± 0.098 |
| COc1cc2c(c(OC)c1OC)-c1ccc(O)c(=O)cc1C(NC(C)=O)CC2 (stereo not drawn) | 1.52 ± 0.16 |
| O=C1NC(=O)N(c2ccccc2F)C(=O)C1=Cc1ccc(OCc2ccc([N+](=O)[O-])cc2)c(Cl)c1 | 0.894 ± 0.057 |
| CCCCCC(=O)NC(Oc1ccc([N+](=O)[O-])cc1)C(Cl)(Cl)Cl (stereo not drawn) | 1 ± 0.035 |
| C=C1C[C@@H]2[C@H](CC[C@]3(C)C(=O)CC[C@@H]23)[C@@]2(C)C=CC(=O)C=C12 | 0.984 ± 0.033 |
| O=C1NC(=O)C(=Cc2cccn2-c2ccc(Br)cc2)C(=O)N1 | 1.08 ± 0.04 |
| CC(C)N(CCC(C(N)=O)(c1ccccc1)c1ccccn1)C(C)C (stereo not drawn) | 0.99 ± 0.067 |
| CCNCC.O=C(O)Cc1ccccc1Nc1c(Cl)cccc1Cl | 0.993 ± 0.058 |
| Cc1cc(N2CCNCC2)c2ccccc2n1 | 0.899 ± 0.092 |
